From PubChem BioAssay
Only some compounds are listed: those with a hit (about 2.5% of all), similar ones and a draw of the others.
SKN-1 block – blocks SKN-1 activity in C. elegans | hit rate 0.49% among 360,000 | C. elegans VP596 Pgst-4::GFP/RFP ratio, acrylamide-induced, 24 h | AID 624304 | inhibition, % at 21.8 µM;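 active = interference check ratio from 0.5 to 1.5 plus GFP to RFP signal ratio inhibition reaching or exceeding a fixed threshold, cut at about 30% in these data, passing the limit was not always enough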
CRFBP-R2 agonist – agonists of human CRF-binding protein/CRF-R2 receptor complex; HEK293 CRF-R2/CRF-BP, calcium dye fluorescence (FLIPR); percent of saturating CRF peptide response; AID 588473; hit rate 0.46% among 350,000; activation, % at 13.2 µM;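 active = activation of at least 50%, plus an integration ratio under a set limit after plate pattern correction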;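 also: plate controls were neutral control wells without compound for no effect and CRF at EC100 for full effect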
Cardio protect – myocardial damage modulation in H9c2 cells; H9c2 cardiomyocytes, H2O2 injury protection, ATPLite, 2 h; protection from H2O2 cell death, % at 20 µM; hit rate 0.63% among 360,000;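 active = compounds giving at least 50% protection of heart cells from peroxide-induced death in the single-dose screen, raw or plate-pattern-corrected value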;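 also: 0% = DMSO wells with peroxide and 100% = DMSO wells without peroxide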
H9c2 TAG inh – triacylglycerol accumulation inhibition; H9c2 cells, Nile Red lipid (TAG) fluorescence; cells loaded with 200 µM oleic acid; inhibition, % at 12.5 µM; hit rate 0.66% among 230,000; AID 651582;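 active = pattern-corrected inhibition of lipid staining of at least 50% with the nuclear-stain viability signal not falling by more than 50%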;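 also: 0% = DMSO wells and 100% = triacsin C control wells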
CRFBP-R2 block – CRF-BP/CRF-R2 complex antagonism. inhibition, % at 11.8 µM. AID 588475. HEK293 CRF-R2/CRF-BP, CRF-induced calcium fluorescence. hit rate 0.59% among 350,000;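 active = inhibition of the ligand-induced calcium signal above about 50% at the single tested concentration, limit read from the data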
hiPSC survival – enhancers of human iPSC single-cell survival; hiPSC single-cell survival, ATPlite luminescence; 100% = ROCK inhibitor wells, 0% = DMSO; survival enhancement, % at 20 µM; hit rate 0.044% among 360,000; AID 602274; in the data active = survival enhancement above about 18%;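 also: cells exposed to compounds for 16 hours before the ATP read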
Active calls of the source: *.

How did Cc1ccc2nc(Cl)c3nnnn3c2c1 do in these assays?
SKN-1 block: -3; CRFBP-R2 agonist: 3; Cardio protect: -15; H9c2 TAG inh: 82; CRFBP-R2 block: -39; hiPSC survival: 30*

What do the screens show for `COc1ccc(OC)c(NC(=O)CCN2CC(C)CC(C)C2)c1` (stereo not drawn)?
SKN-1 block: 27; CRFBP-R2 agonist: -1; Cardio protect: 7; H9c2 TAG inh: 1; CRFBP-R2 block: 0; hiPSC survival: -1

What do the screens show for `COc1cc2[nH]c(=O)c(C(=O)NCc3ccc(C)cc3)c(O)c2cc1OC`?
SKN-1 block: 1; CRFBP-R2 agonist: -1; Cardio protect: -1; H9c2 TAG inh: -6; CRFBP-R2 block: 5; hiPSC survival: 6

Results for CN(C)c1ccc(C(=O)NNC(=O)c2ccc(Cl)cc2)cc1 ?
SKN-1 block: 0; CRFBP-R2 agonist: 0; Cardio protect: 0; H9c2 TAG inh: -2; CRFBP-R2 block: 68*; hiPSC survival: 0

How did O=C1/C(=C\c2cccc(O)c2O)SC(=S)N1Cc1ccccc1 do in these assays?
SKN-1 block: 7; CRFBP-R2 agonist: -1; Cardio protect: 2; CRFBP-R2 block: -28; hiPSC survival: 0

Results for CC(C)CN1CCN(Cc2cccc3nccnc23)CC1CCO (stereo not drawn) ?
SKN-1 block: -6; CRFBP-R2 agonist: 0; Cardio protect: 0; H9c2 TAG inh: 11; CRFBP-R2 block: 74*; hiPSC survival: 3

Results for Cc1ccc(C2CC(=O)Oc3cc(O)ccc32)cc1 (stereo not drawn) ?
SKN-1 block: 35*; CRFBP-R2 agonist: -1; Cardio protect: 21; H9c2 TAG inh: -5; CRFBP-R2 block: -3; hiPSC survival: 0

What do the screens show for `O=C1/C(=C/c2cccc([N+](=O)[O-])c2)CCc2ccccc21`?
SKN-1 block: 3; CRFBP-R2 agonist: 1; Cardio protect: -18; CRFBP-R2 block: -21; hiPSC survival: -2

How did Cc1ccccc1Cn1ccc(NC(=O)c2cnn3c(C(F)(F)F)cc(-c4ccco4)nc23)n1 do in these assays?
SKN-1 block: 11; CRFBP-R2 agonist: -1; Cardio protect: 60*; CRFBP-R2 block: 1; hiPSC survival: -3

Results for O=C(CN1C(=O)CCC1=O)Nc1nc(-c2ccccn2)cs1 ?
SKN-1 block: 0; CRFBP-R2 agonist: 3; Cardio protect: 52*; H9c2 TAG inh: 2; CRFBP-R2 block: -1; hiPSC survival: -1

How did CC1CCCCN1C(=O)c1ccc(C(=O)c2ccccc2)cc1 (stereo not drawn) do in these assays?
SKN-1 block: 7; CRFBP-R2 agonist: 0; Cardio protect: -3; H9c2 TAG inh: 6; CRFBP-R2 block: 2; hiPSC survival: -2

Results for O=c1[nH]nc(Cc2ccc3ccccc3n2)c2ccccc12 ?
SKN-1 block: 7; CRFBP-R2 agonist: 2; Cardio protect: 39; CRFBP-R2 block: 10; hiPSC survival: 6

What do the screens show for `Cc1c(C(=O)Nc2c(F)cccc2F)sc2ncn(CC(=O)N3CCCCC3)c(=O)c12`?
SKN-1 block: 2; CRFBP-R2 agonist: -1; Cardio protect: -2; CRFBP-R2 block: 78*; hiPSC survival: 0

How did COc1cccc(OC)c1C(=O)Nc1ccc(Br)c(C(=O)c2ccccc2)c1 do in these assays?
SKN-1 block: 0; CRFBP-R2 agonist: 1; Cardio protect: 54*; CRFBP-R2 block: -6; hiPSC survival: 0

Results for CCOC(=O)c1sc(NC(=O)CN2CC(C)OC(C)C2)nc1C (stereo not drawn) ?
SKN-1 block: 35*; CRFBP-R2 agonist: 0; Cardio protect: 5; CRFBP-R2 block: 11; hiPSC survival: -1

Results for CCOC(=O)c1sc(NC(=O)CSc2n[nH]c(-c3ccccc3)n2)c(C#N)c1C ?
SKN-1 block: -6; CRFBP-R2 agonist: 20; Cardio protect: -39; H9c2 TAG inh: -2; CRFBP-R2 block: 0; hiPSC survival: 0

What do the screens show for `Cc1cc(NC(=O)c2ccccc2)n(-c2nc3ccccc3[nH]2)n1`?
SKN-1 block: 0; CRFBP-R2 agonist: 3; Cardio protect: 1; H9c2 TAG inh: 34; CRFBP-R2 block: -19; hiPSC survival: -1

How did CCNc1nc(NCC)n2c(SCC(=O)Nc3ccc(C)cc3Br)nnc2n1 do in these assays?
SKN-1 block: -5; CRFBP-R2 agonist: -2; Cardio protect: -8; H9c2 TAG inh: 12; CRFBP-R2 block: 17; hiPSC survival: 6

What do the screens show for `COc1cc(/C=N\NC(=O)c2cccnc2)ccc1OC(=O)c1ccccc1Cl`?
SKN-1 block: -3; CRFBP-R2 agonist: 0; Cardio protect: 55*; H9c2 TAG inh: -2; CRFBP-R2 block: 2; hiPSC survival: 0

Results for CC(C)(C)OC(=O)N1CCC(NC(=O)c2nc[nH]c2C(=O)NCC(=O)OCc2ccccc2)CC1 ?
SKN-1 block: 19; CRFBP-R2 agonist: -1; Cardio protect: 72*; H9c2 TAG inh: 8; CRFBP-R2 block: 7; hiPSC survival: -3

How did CN(C)c1ccc(NC(=O)COC(=O)Cn2nnc3ccccc32)cc1 do in these assays?
SKN-1 block: -15; CRFBP-R2 agonist: 0; Cardio protect: -1; CRFBP-R2 block: 93*; hiPSC survival: 0

Results for CC(=O)N(Cc1c(C)nn(-c2ccccc2)c1Cl)c1ccc(Cl)cc1 ?
SKN-1 block: 18; CRFBP-R2 agonist: -1; Cardio protect: 14; H9c2 TAG inh: 3; CRFBP-R2 block: 32; hiPSC survival: -2

Results for CCc1ccc(NC(=O)C(C)Sc2nnc(CN3CCCC3)o2)cc1 (stereo not drawn) ?
SKN-1 block: -2; CRFBP-R2 agonist: 1; Cardio protect: 4; H9c2 TAG inh: 11; CRFBP-R2 block: -2; hiPSC survival: 0

What do the screens show for `COc1cc(C(=O)N2CCN(c3cccc(C(F)(F)F)c3)CC2)ccc1OCC(=O)N1CCOCC1`?
SKN-1 block: -7; CRFBP-R2 agonist: 0; Cardio protect: -1; H9c2 TAG inh: 3; CRFBP-R2 block: -3; hiPSC survival: 0

Results for C[C@@H](NC(=O)[C@@H]1Cc2ccccc2CN1C(=O)OC(C)(C)C)C(=O)NC1CCCCC1 ?
SKN-1 block: 9; CRFBP-R2 agonist: -5; Cardio protect: -3; CRFBP-R2 block: -2; hiPSC survival: -1

What do the screens show for `Cc1cc(/C=C(/C#N)C(=O)O)c(C)n1-c1cccc2ccccc12`?
SKN-1 block: 9; CRFBP-R2 agonist: -4; Cardio protect: -5; CRFBP-R2 block: 76*; hiPSC survival: 0

What do the screens show for `Cc1ccc(Nc2nc(N3CCOCC3)nc(N3CCOCC3)n2)cc1C`?
SKN-1 block: 4; CRFBP-R2 agonist: 0; Cardio protect: -2; CRFBP-R2 block: -8; hiPSC survival: 1

What do the screens show for `Cc1noc(C)c1-c1ccc(C(=O)NCc2cccnc2)c2occc12`?
SKN-1 block: 8; Cardio protect: -4; H9c2 TAG inh: 21; hiPSC survival: 1

What do the screens show for `CN(CC(=O)NCc1ccccc1Cl)S(=O)(=O)c1ccc2c(c1)n(C)c(=O)c(=O)n2C`?
SKN-1 block: -6; CRFBP-R2 agonist: -1; Cardio protect: 7; CRFBP-R2 block: -4; hiPSC survival: 0
